GPR151 ag: activates the human receptor GPR151; Q8TDV0; PathHunter beta-arrestin GPR151 cells, luminescence; activation, % at 11.2 µM; 1% of 650,000 active; AID 1508602; in the data active = activation above about 4.9%
MITF inh: inhibitors of human MITF; O75030; inhibition, % at 2.6 µM; AlphaScreen MITF homodimerization, bead proximity signal; 0.91% of 650,000 active; in the data active = inhibition above about 50%
TEAD-YAP block: TEAD-YAP interaction inhibition; inhibition, % at 9.12 µM; HEK-TIYL cells, TEAD-Gal4/YAP UAS-luciferase luminescence; 1.4% of 640,000 active; in the data active = inhibition above about 32%
FBW7 act: activators of human E3 ligase FBW7; Q969H0; AlphaScreen FBW7–phospho-cyclin E peptide binding, activator screen; normalized activity (activation), % at 26.1 µM; 0.13% of 650,000 active; AID 1259310; in the data active = normalized activity above about 1.9%;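 note: purified mutant Fbw7 with reduced substrate affinity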
Target sequence (Q969H0 whole entry, looked up): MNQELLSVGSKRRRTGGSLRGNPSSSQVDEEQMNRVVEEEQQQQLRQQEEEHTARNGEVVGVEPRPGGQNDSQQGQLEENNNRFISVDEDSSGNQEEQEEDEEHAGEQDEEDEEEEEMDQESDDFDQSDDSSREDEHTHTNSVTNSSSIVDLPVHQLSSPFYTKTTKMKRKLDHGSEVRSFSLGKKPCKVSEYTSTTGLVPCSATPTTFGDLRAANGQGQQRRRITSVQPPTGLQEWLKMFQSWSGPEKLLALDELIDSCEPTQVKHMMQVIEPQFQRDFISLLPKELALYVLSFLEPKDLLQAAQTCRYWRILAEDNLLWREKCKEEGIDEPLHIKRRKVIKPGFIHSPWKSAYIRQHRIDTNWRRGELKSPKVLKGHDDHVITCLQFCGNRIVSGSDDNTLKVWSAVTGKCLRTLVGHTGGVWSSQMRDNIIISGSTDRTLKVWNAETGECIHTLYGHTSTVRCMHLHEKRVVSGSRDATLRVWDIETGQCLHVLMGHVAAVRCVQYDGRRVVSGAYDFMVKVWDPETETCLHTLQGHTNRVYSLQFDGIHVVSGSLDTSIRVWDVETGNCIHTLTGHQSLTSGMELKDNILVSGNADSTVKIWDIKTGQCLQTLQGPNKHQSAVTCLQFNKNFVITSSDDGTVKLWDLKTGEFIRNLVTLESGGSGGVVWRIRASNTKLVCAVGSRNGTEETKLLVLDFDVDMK
GPR151 confirm: confirmation of human GPR151 activators; 6,700 tested, under 10 active; GPR151 PathHunter beta-arrestin cells, luminescence, 90 min; % of EA-reagent control over plate median; shares compounds with GPR151 ag; activation, % at 11.2 µM;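 active = mean percent activation across replicates above the confirmation screen cutoff of 4.91%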
GPR119 ag: counter-screen for GPR151 activators: effect on human GPR119 | shares compounds with GPR151 ag | GPR119 PathHunter beta-arrestin cells, luminescence, 90 min; 0 = compound-well median, 100 = enzyme-acceptor control | activation, % at 11.2 µM | 0.3% of 6,700 active;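 active = mean percent activation in the counterscreen above 29.09%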;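 note: counterscreen on off-target GPR119 to flag nonselective hits from the GPR151 activator screen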
Hits are given with their value; . = inactive; / = not tested or not shown. A selection: hits, their analogues and other compounds. The true share with any hit is near 3.5%.

SMILES	GPR151 ag	MITF inh	TEAD-YAP block	FBW7 act	GPR151 confirm	GPR119 ag
COC(=O)c1ccc(NC(=O)CN2CCN(C(=O)c3ccco3)CC2)cc1	.	.	.	.	/	/
CCOC(=O)N1CCN(C(=S)Nc2cc(OC)ccc2OC)CC1	5.2	.	.	.	.	.
O=C(N/N=C/c1ccncc1)C1CC1(c1ccccc1)c1ccccc1 (stereo not drawn)	5.9	.	.	.	.	.
COc1ccc(Cl)cc1N(CC(=O)Nc1ccccc1-c1ccccc1)S(C)(=O)=O	.	.	.	.	/	/
CCOc1ccc(/C=C2/N=C(c3ccc(OC)c(Br)c3)OC2=O)cc1	.	.	.	.	/	/
O=C(NCC1CCCN(Cc2ccc(CO)o2)C1)c1ccc(-c2ccccc2)cc1 (stereo not drawn)	16	.	.	.	.	.
O=C(Nc1ccc(-c2nc3ccc(-c4nc5ccccc5o4)cc3[nH]2)cc1)C1CCCCC1	4.9	.	.	.	.	.
CC(C)C(=O)Nc1c(C(=O)Nc2ccc(F)c(F)c2)oc2ccccc12	.	.	.	.	/	/
Cc1cc(C(F)(F)F)c2nc(OCC(=O)C(C)(C)C)oc2n1	.	.	.	.	/	/
CCN1CCC(N(Cc2ccco2)C(=O)NC2CCCC2)CC1	5.0	.	.	.	.	.
CC(=O)Oc1cccc(/C=C(\C#N)C(=O)Nc2ccc([N+](=O)[O-])cc2C)c1	6.3	.	.	.	.	.
O=C(Nc1ccc(Nc2cc(-n3ccnc3)ncn2)cc1)C(c1ccccc1)c1ccccc1	.	.	.	.	/	/
O=C(NCc1ccccc1)c1ccccc1Nc1ccnc(Nc2ccc(N3CCOCC3)cc2)c1	11	.	37	.	.	.
Nc1sc(-c2ccccc2)cc1C(=O)N/N=C/c1cccs1	8.4	.	.	.	.	.
CC(O)Cn1c(N)nc2c1c(=O)[nH]c(=O)n2C (stereo not drawn)	.	.	.	.	/	/
COc1ccc(-c2cc(C(F)(F)F)n3ncc(C(=O)Nc4ccc(Cl)cc4Cl)c3n2)cc1OC	5.4	.	.	.	.	.
O=C(CC1S\C(=N/N=C/C=C/c2ccccc2)NC1=O)Nc1ccccc1F (stereo not drawn)	7.8	.	.	.	.	.
CC(=O)N1CCC(N(C(=O)CSc2nc3ccccc3[nH]2)C2CC2)CC1	.	.	.	.	/	/
Cc1cccn2cc(-c3c[nH]c4ccccc34)nc12	.	.	.	.	/	/
CC(=O)Nc1cc(C(=O)O)cc(N)c1Cl	5.5	.	.	.	.	.
O=C(Cc1ccc(Cl)cc1)Nc1ccc2oc(-c3ccccc3F)nc2c1	.	.	.	.	/	/
N#CC1=C(S)N(c2ccccc2)C(c2cccs2)NC1=O (stereo not drawn)	6.9	.	.	.	.	.
Cc1ccc(CN2CCN(CC(C)(C)C)C(CCO)C2)o1 (stereo not drawn)	.	.	.	.	/	/
COc1cc([N+](=O)[O-])ccc1NC(=S)N1CCN(c2ccc(C(C)=O)cc2)CC1	7.3	.	.	.	.	.
CCOc1ccc(C(=O)NCC2CCCN2S(=O)(=O)c2ccccc2)cc1 (stereo not drawn)	5.6	.	.	.	.	.
SMILES	GPR151 ag	MITF inh	TEAD-YAP block	FBW7 act	GPR151 confirm	GPR119 ag
CCN1C(=O)NC(c2cc(C)ccc2C)C(C(=O)OC)=C1C (stereo not drawn)	.	.	.	.	/	/
O=C(Cc1cn(-c2ccc(Nc3cnccn3)nn2)c2ccccc12)NCCOc1ccccc1	6.2	.	.	.	.	.
O=C(CN1CC(=O)N2CCCC2C1=O)NCc1cccc(Cl)c1 (stereo not drawn)	10.4	.	.	.	.	.
O=C(c1cccc(F)c1F)N1CCCCCC1	4.9	.	.	.	.	.
Cc1nn2c(-c3ccccc3)csc2nc1=O	.	.	.	.	/	/
COc1cccc(CN2CCc3nnc(CCNC(=O)C4CCCO4)n3CC2)c1 (stereo not drawn)	6.3	.	.	.	.	.
COc1ccc(N2CCN(C(=O)COc3ccc(Cl)cc3C)CC2)cc1	.	.	.	.	/	/
O=[N+]([O-])c1ccc(C(Nc2nccs2)c2ccc3cccnc3c2O)cc1 (stereo not drawn)	.	.	.	.	/	/
CCOC(=O)c1c(C2COc3ccccc3O2)csc1NC(=O)c1ccc(OC)c(OC)c1 (stereo not drawn)	.	.	.	.	/	/
O=c1c2c3c(sc2ncn1/N=C/c1ccc(O)c(O)c1O)CCCC3	5.4	58	.	.	.	.
COc1ccc(-c2nc3ncnc(NCc4nc5ccccc5[nH]4)c3[nH]2)cc1	.	.	.	.	/	/
O=C(Oc1ccc(I)cc1)c1ccc([N+](=O)[O-])cc1	6.1	.	.	.	.	.
O=C(NCc1ccccc1)c1cc2c(cc1Cl)N1CCCCCC1=NS2(=O)=O	.	.	.	.	/	/
O=C(O)c1cc(N2C(=O)C3C4C=CC(C4=C(c4ccccc4)c4ccccc4)C3C2=O)ccc1Cl (stereo not drawn)	5.1	.	.	.	.	.
COc1ccc(CC(=O)NNC(=O)c2ccc(Cl)cc2)cc1OC	5.3	.	.	.	.	.
Cc1nn(-c2ccccc2)c(Cl)c1C(=O)Nc1nnc(COc2ccccc2)s1	5.5	.	.	.	.	.
CC(=O)Nc1ccc(N=Cc2c(C)[nH]n(-c3ccccc3)c2=O)cc1	.	.	.	.	/	/
COC(=O)C1=C(C)N(Cc2ccccc2)C(=O)N[C@H]1c1cccc(C(F)(F)F)c1	8.6	.	/	.	.	.
Cc1nc2c3ccccc3nc(N3CC(C)CC(C)C3)n2n1 (stereo not drawn)	.	.	.	.	/	/
Cc1nc(C)n(-c2ccc(Nc3nccc(-c4ccc5ccccc5c4)n3)cc2)n1	.	.	.	.	/	/
CCCCOc1ccc2c3c(c(=O)oc2c1)CCC3	.	.	.	.	/	/
COc1cc(S(=O)(=O)N2CC(C)OC(C)C2)ccc1Cl (stereo not drawn)	8.0	.	.	.	.	.
CCc1cc(CNC(=O)CC2C(=O)NCCN2CCc2ccccc2)on1 (stereo not drawn)	.	.	.	.	/	/
COc1cc(C(=O)Nc2ccc3oc(-c4ccc(I)cc4)nc3c2)cc(OC)c1OC	20.9	.	.	.	.	.
Cc1cn2c3c(=O)n(CC(C)C)c(=O)n(C)c3nc2n1-c1ccc(Cl)cc1	.	.	.	.	/	/
SMILES	GPR151 ag	MITF inh	TEAD-YAP block	FBW7 act	GPR151 confirm	GPR119 ag
Cc1nonc1C(=O)N/N=C/c1cc(Cl)cc(Cl)c1O	.	.	.	.	/	/
COc1ccc(NC(=O)c2ccc3c(=O)n(-c4ccc(F)cc4)c(=S)[nH]c3c2)cc1	.	.	.	.	/	/
COc1cc(/C=C/c2nnc3c4ccccc4ncn23)cc(OC)c1OC	8.4	.	.	.	.	.
Cc1cc2c(cc1S(=O)(=O)Nc1ncccc1C)OCCN2C	6.3	.	.	.	.	.
N#Cc1ccc(OCC(=O)N2C(=O)c3ccccc3S2(=O)=O)cc1	.	.	.	.	/	/
Cc1cnc(-c2c(C)nn(C)c2C)nc1NCCc1ccc(O)cc1	5.7	.	.	.	.	.

Bioassay records (PubChem)
